Screening results as filed in PubChem BioAssay.
Compounds with a hit are over-represented: about 4.1% of the library has one in this group of screens.
MBD2 DNA inh: inhibitors of MBD2 binding to methylated DNA, primary screen, biochemical, TR-FRET, DNA-binding domain, human; Methyl-CpG-binding domain protein 2 (Homo sapiens), Q9UBB5; 370,000 tested, 0.31% active; inhibition, % at 4.4 µM; MBD2 binding to methylated oligonucleotide; in the data active means inhibition above about 13%
Target sequence (Q9UBB5 whole entry, looked up, the tested form may be a part): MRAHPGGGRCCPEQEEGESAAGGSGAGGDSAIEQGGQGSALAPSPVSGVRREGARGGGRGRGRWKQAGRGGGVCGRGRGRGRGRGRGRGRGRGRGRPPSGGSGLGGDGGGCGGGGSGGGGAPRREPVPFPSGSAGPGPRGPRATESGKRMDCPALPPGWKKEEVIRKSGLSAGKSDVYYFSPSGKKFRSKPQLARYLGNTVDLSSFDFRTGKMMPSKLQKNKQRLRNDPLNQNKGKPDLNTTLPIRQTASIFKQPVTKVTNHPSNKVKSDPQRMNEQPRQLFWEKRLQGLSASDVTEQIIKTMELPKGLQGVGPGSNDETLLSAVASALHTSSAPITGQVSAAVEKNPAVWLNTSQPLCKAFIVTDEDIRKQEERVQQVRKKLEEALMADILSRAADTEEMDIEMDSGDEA
LEDGF integ inh: blockers of LEDGF/p75-dependent integrase strand transfer – biochemical, TR-FRET, high throughput, primary screen. inhibition, % at 3.7 µM. AID 743269, 2014. TR-FRET IN-LEDGF/p75 DNA integration, Eu/Cy5. 370,000 tested, 0.64% active;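 active means inhibition above the screen-wide mean plus 3 SD, cut at about 13% in these data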;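 further: signal is the Cy5 over europium emission ratio at 671 and 618 nm; 0% = plate median of compound wells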
PRMT1 FP inh: PRMT1 methyltransferase inhibitors, primary screen, biochemical, fluorescence polarization; Protein arginine N-methyltransferase 1 (Homo sapiens), Q99873; recombinant PRMT1, activity-based probe fluorescence polarization; inhibition, % at 2.79 µM; 370,000 tested, 1.3% active; AID 652257, 2013;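 active means inhibition above about 21% made by adding two undisclosed values, limit read from the data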
rCAG binder: binders of r(CAG) RNA repeats, primary screen, biochemical, fluorescence; r(CAG) RNA repeat, TO-PRO-1 dye displacement fluorescence; 370,000 tested, 1.3% active; inhibition, % at 3 µM;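 active means inhibition above the plate cutoff, the mean of all test compounds on that plate plus 3 SD, cut at about 35% in these data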;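 further: 0% = DMSO alone and 100% = 100 µM mitoxantrone as full dye displacement; higher means more dye released from RNA so lower well fluorescence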
UHRF1 binding: UHRF1 methylated DNA binding inhibitors, primary screen, counter-screen for MBD2 inhibitor project, biochemical, TR-FRET, human UHRF1, single concentration | E3 ubiquitin-protein ligase UHRF1 (Homo sapiens), Q96T88 | UHRF1 binding to methylated oligo | inhibition, % at 4.4 µM | 370,000 tested, 0.75% active; in the data active means inhibition above about 21%;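 further: UHRF1 SRA domain binding a hemimethylated CpG hairpin DNA probe; 0% = median of test compound wells and 100% = reference inhibitor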
ABHD5 PLIN5 PPI: ABHD5-PLIN5 interaction inhibitors, primary screen, cell lysate, split luciferase complementation, luminescence; Perilipin-5 (Homo sapiens) + 1-acylglycerol-3-phosphate O-acyltransferase ABHD5 (Homo …; Split G. princeps luciferase complementation, 4 h; inhibition, % at 4 µM; 360,000 tested, 0.78% active; AID 602281, 2012;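 active means inhibition above the mean inhibition across every tested compound plus 3 SD, cut at about 22% in these data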;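 further: 0% = DMSO only wells and the 100% control is not disclosed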
Starred values were filed as active, the others as inactive; . = no result given.

SMILES	MBD2 DNA inh	LEDGF integ inh	PRMT1 FP inh	rCAG binder	UHRF1 binding	ABHD5 PLIN5 PPI
Cc1ccc(C(=O)/C=C/C(=O)c2ccc(C)cc2)cc1	-2	5	17	-2	2	23*
N#Cc1c(Nc2ccccc2C(F)(F)F)s[nH]c1=O	0	-2	20	-1	1	16
CCOC(=O)CC[C@H]1CC[C@]2(CCCN(S(=O)(=O)C3CCCCC3)C2)O1	-3	4	-3	-1	42*	.
O=C(O)CN1C(=O)/C(=C/c2cccc(Cl)c2)Oc2ccccc21	-2	8	-1	52*	3	7
CNC(=O)CN(c1cc(C)ccc1OC)S(=O)(=O)c1ccc(C)cc1	6	2	-1	-4	41*	-3
CCCC1CCC2(CC1)CCC2OC(=S)Nc1ccccc1OC (configuration not stated)	0	-3	7	.	1	.
O=C(CCCN1C(=O)/C(=C/c2ccc3c(c2)OCO3)SC1=S)Nc1cccc(C(=O)O)c1	4	-4	1	51*	1	8
O=C(NNC(=O)c1cc(-c2ccccc2)nc2ccccc12)Nc1cccc(Cl)c1	-1	-4	1	32	81*	-1
COC(=O)c1ccc2nc(-c3ccc(Cl)cc3)c(Cc3ccc(OC)cc3C)n2c1	10	1	2	11	25*	-4
COc1ccc(Cl)cc1NC(=O)CSc1nc2sccc2c(=O)[nH]1	-3	-7	5	45*	1	9
COCCNC(=O)C(c1ccc(F)cc1)N(C(=O)CCC(=O)Nc1nccs1)c1ccc(C)cc1 (configuration not stated)	-1	4	-4	-7	21*	12
CCCCCCCCN1C(=O)[C@@H](CC(=O)NCCCOCCCC)C[C@@]2(C(=O)OC)C1=C[C@H](C(C)C)O[C@@H]2C1CC1	1	-3	-2	9	-2	.
COc1cc(NS(=O)(=O)c2ccc(NS(=O)(=O)c3ccc(C)cc3)cc2)nc(OC)n1	4	1	3	12	2	10
S=c1[nH]nc(-c2n[nH]c3c2CCC3)n1N=Cc1c[nH]c2ccccc12	0	5	22*	13	3	.
N#CC1=C(N)SC(N)=C(C#N)C1c1ccc([N+](=O)[O-])cc1	-6	0	31*	23	-2	-9
C=CCc1ccc(OCCN2CCc3ccccc3C2)c(OC)c1	5	-4	2	-11	29*	0
C/C(=N\NC(=O)C1CCCN(S(=O)(=O)c2ccccc2)C1)c1ccncc1 (configuration not stated)	3	0	-3	-5	-3	-2
COc1cccc(NC(=O)Nc2ccc3nsnc3c2)c1	-4	10	0	12	1	-7
CCOC(=O)[C@@H]1CSCCS(=O)(=O)N1C(=O)[C@H](CC(C)C)NC(=O)OC(C)(C)C	7	-2	4	-4	-2	.
CC(=O)NC1Sc2ccccc2N=C1c1ccccc1 (configuration not stated)	1	0	26*	6	3	-13
Cc1ccc(OC(=O)COc2ccccc2C)c(-n2nc3ccccc3n2)c1	3	-6	24*	2	-3	-8
COc1ccc(C(CCNCc2ccc(N(C)C)cc2)c2ccccc2)cc1 (configuration not stated)	1	-3	-2	12	0	12
COc1cccc2sc(Nc3nc4ccc(NC(C)=O)cc4s3)nc12	0	-13	-2	49*	-1	5
CCCN1CCCCC(NC(=O)c2ccc(-c3ccccc3)cc2)C1=O (configuration not stated)	2	-3	0	-1	2	.
COc1cccc(C(=O)Oc2c(Br)cc(Br)cc2/C=N/NC(=O)c2cc(C)[nH]n2)c1	2	-4	2	14	31*	-4
SMILES	MBD2 DNA inh	LEDGF integ inh	PRMT1 FP inh	rCAG binder	UHRF1 binding	ABHD5 PLIN5 PPI
O=C(/C=C/c1ccc(-c2ccccc2)cc1)NC1=NCCS1	-1	0	-2	.	-3	.
CCOc1ccccc1NC(=O)C1=C(C)NC(=O)NC1c1cccc(OC)c1OC (configuration not stated)	10	3	-2	-6	23*	-2
Clc1cccc(N/N=C/c2ccc(N3CCOCC3)cc2)c1	-11	-2	0	9	-1	0
O=C(O)c1ccc(N/N=C/C=C/c2ccccc2)cc1	2	0	3	9	21*	-4
CC(=O)Nc1ccc(O)c(-c2nc3ccccc3s2)c1	1	-5	0	13	39*	2
Cc1nnc(SCC(=O)NCc2ccccc2Cl)[nH]c1=O	3	1	-1	-3	21*	-4
O=C(CSc1nnc(-c2ccco2)o1)c1ccccc1	-3	3	19	19	0	-3
COC(=O)[C@]12C[C@H](CC(=O)NCC3CCCCC3)C(=O)N(Cc3ccco3)C1=C[C@H](C(C)C)O[C@@H]2C1CC1	-3	-1	3	2	-2	.
CC(=O)Oc1ccc2occ(C(=O)c3cccs3)c2c1	-4	2	1	-1	2	0
Cc1cccc(-c2noc(CNC(=O)Nc3ccc(F)cc3)n2)c1	3	1	1	5	2	0
O=S(=O)(c1ccc(Cl)nc1)N1CCCc2ccccc21	6	-1	0	-1	0	0
Nn1c(SCC(=O)Nc2ccc(OCc3ccccc3)cc2)nnc1-c1cc(-c2ccccc2)n[nH]1	2	2	-4	5	-3	.
O=CN1CCN(C(=O)C2CCN(c3ncnc4c3sc3cccc(F)c34)CC2)CC1	-5	0	-1	6	-2	.
C[C@H](CS)C(=O)N1CCC[C@H]1C(=O)O	3	84*	9	0	1	-3
Cc1ccc(Cl)cc1NC(=O)CSc1sc2c(O)cc(=O)[nH]c2c1C#N	5	2	15	35*	6	-3
COc1ccc(C2Nc3ccccc3C(=O)N2Cc2cccnc2)cc1COc1c(C)cccc1C (configuration not stated)	-1	0	8	.	5	.
Cc1ccc(NC(=O)N2CCC(N(C)CCC(C)C)CC2)cc1F	2	-3	-1	-2	-3	.
